Screening data: PubChem BioAssay, several laboratories
Most compounds without a hit are left out; they make up all but 4.6% or so of the library.
NLRP3 yeast inh – NALP3 inhibition in yeast | Yeast reconstituted NLRP3/ASC/caspase-1, beta-gal luminescence, 24 h | inhibition, % at 10 µM | 0.39% of 330,000 active | AID 2825;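 active means inhibition of 50% or more; inactive means inhibition below 50%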;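 further: plate controls were induced DMSO wells for no effect and uninduced yeast grown without galactose for full effect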
TIM10 inh – growth inhibitors of TIM10 yeast strain; AID 463195; S. cerevisiae TIM10 strain growth, BacTiter-Glo luminescence, 24 h; 1.4% of 330,000 active; inhibition, % at 10 µM;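 active means inhibition of 40% or more at the single tested concentration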;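 further: wild-type TIM10 isogenic control strain grown at permissive 25 °C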
tim10-1 inh – inhibits growth of tim10-1 mutant yeast | S. cerevisiae tim10-1 ts strain growth, BacTiter-Glo, 24 h | inhibition, % at 20 µM | 2.2% of 330,000 active | AID 463190;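 active means inhibition of at least 40%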;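 further: mutant grown at 25 °C; 0% = DMSO wells with yeast and 100% = wells holding no yeast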
SKKanGAS inh – inhibitors of SKKanGAS S. pyogenes growth in kanamycin (SK-promoter or general growth effect); BacTiter-Glo, 6 h; inhibition, % at 7.5 µM; 1.3% of 300,000 active;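 active means mean replicate score, as percent of positive control median, at least 50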;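 further: strain carries kanamycin resistance gene driven by streptokinase promoter and grows in 40 µg/ml kanamycin; loss of luminescence reflects streptokinase promoter inhibition or plain growth inhibition; 0% = median of DMSO wells and 100% = positive control at its reference dose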
tim23-1 inh – inhibits growth of tim23-1 mutant yeast; S. cerevisiae tim23-1 growth, BacTiter-Glo luminescence, 24 h; inhibition, % at 20 µM; 1.3% of 330,000 active; AID 463212;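 active means growth inhibition of the mutant yeast at or above 50%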;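 further: temperature-sensitive mutant grown at 25 °C; plate controls were DMSO-treated mutant yeast for no effect and medium wells lacking yeast for full effect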
tim23-1 conf – tim23-1 yeast growth inhibition, confirmed | S. cerevisiae tim23-1 growth, BacTiter-Glo luminescence, 24 h | inhibition, % at 20 µM | 83% of 4,400 active | shares compounds with tim23-1 inh;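 active means inhibition above about 39% in either of two replicate wells at 20 µM, limit read from the data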;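 further: temperature-sensitive tim23-1 mutant grown at 25 °C; 0% = DMSO wells with yeast and 100% = medium wells without yeast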
Numbers without * were called inactive; x = no result given; ! = a repeat was not active.

SMILES	NLRP3 yeast inh	TIM10 inh	tim10-1 inh	SKKanGAS inh	tim23-1 inh	tim23-1 conf
COc1ccc(-c2cc(-c3ccccc3O)[nH]n2)cc1	15	25	22	29	69*	62*
CC(CCC(C)C(C)(C)C)[C@@H]1CC[C@H]2C3C[C@H](OS(O)(=S)=S)[C@H]4C[C@H](OS(O)(=S)=S)[C@@H](OS(O)(=S)=S)C[C@]4(C)[C@H]3CC[C@]12C (some centres undefined) (tested in a mixture with another compound)	17	-59	-62	x	56*!	11
O=C(CSC(=S)N1CCCC1)N(Cc1nnc(-c2ccccc2Cl)o1)C1CC1	29	3	11	x	25	x
Cc1ccccc1-n1nc2c(c1NC(=O)c1ccc3c(c1)OCO3)CS(=O)(=O)C2	1	5	15	-2	13	x
Cc1nc(SCc2nc3c(F)cccc3[nH]2)c2oc3ccccc3c2n1	37	-2	14	x	27	x
CC1CCN(CC(O)COc2ccc(-c3ccccc3)cc2)CC1 (centres undefined)	28	-6	-35	9	-32	x
O=C(OCc1nc2ccccc2s1)c1ccc([N+](=O)[O-])o1	15	20	0	7	55*	59*
NC(=O)c1c(NC(=O)c2ccccc2F)sc2c1CCCC2	37	22	29	7	54*	49*
S=c1[nH]c(-c2ccc(Br)cc2)cn1CCc1ccccc1	14	-2	14	6	-12	x
CCS(=O)(=O)N1CCC(C(=O)Oc2ccc(C(=O)OC)cc2)CC1	6	14	-14	-6	13	x
CN(C)S(=O)(=O)c1cccc(NC(=O)c2ccc(NS(=O)(=O)c3cccs3)cc2)c1	9	4	-3	x	4	x
CCOc1ccccc1NS(=O)(=O)c1ccc(-c2cnc(C3CC3)o2)cc1	16	-16	34	-13	27	x
COc1ccccc1NCCC(=O)OCC(=O)Nc1cc([N+](=O)[O-])ccc1F	16	10	17	x	29	x
O=C(Nc1cccc(Br)c1)C1CCCC1	41	33	8	-4	64*	62*
C=C1SC(Nc2c(C)cccc2C)=NC12CCCCC2	11	30	26	7	50*	44*
CCC1CN(C(=O)N2CCC(C(=O)Nc3ccccc3OC)CC2)c2ccccc2O1 (centres undefined)	22	3	29	32	9	x
Oc1ccc(Br)cc1CNc1cnc2ccccc2c1	23	27	19	20	76*	68*
O=C(O)C1CCCCC1C(=O)Nc1cccc(Br)c1 (centres undefined)	8	-9	-14	x	10	x
O=c1cc(CO)oc(CN2CCN(CCO)CC2)c1O	7	2	1	3	95*	19
O=C1C(NS(=O)(=O)c2cccs2)=C(N2CCN(Cc3ccccc3)CC2)C(=O)c2ccccc21	18	22	24	27	53*	32
Cc1ccc2cc(C=O)c(Cl)nc2c1	23	31	13	8	50*	48*
CCOC(=O)c1c(C)[nH]c(C)c1C(=O)COC(=O)Cc1n[nH]c(=O)c2ccccc12	15	6	-10	x	-5	x
COc1cc(OC)cc(-c2cc3ccc(OC)cc3cn2)c1	27	13	26	x	51*	55*
O=C(CSc1cccc[n+]1[O-])CSc1cccc[n+]1[O-]	7	-19	5	17	71*	61*
Oc1ccc(/C=C/c2ccc3cccc(O)c3n2)cc1Br	19	14	30	89*	53*	71*
SMILES	NLRP3 yeast inh	TIM10 inh	tim10-1 inh	SKKanGAS inh	tim23-1 inh	tim23-1 conf
CCCc1ccc2oc(C(=O)N3CCNC(=O)C3CC(=O)OC)c(C)c2c1 (centres undefined)	4	-1	5	2	-2	x
CNNC(=S)Nc1cccc(C(F)(F)F)c1	8	2	-6	-4	5	x
Cc1nn(Cc2ccccc2)c2c1C(c1cccc(Cl)c1)C(C#N)=C(N)O2 (centres undefined)	-1	35	29	-1	31	x
NC(=O)C1CCN(C(=O)c2cccc(S(=O)(=O)N3CCCC3)c2)CC1	23	3	11	x	13	x
CCC1CCc2sc(C(=O)N(C)CC(=O)Nc3ccc(OC)cc3)cc2C1 (centres undefined)	38	0	33	10	51*	45*
Cc1cccc(NC(=S)N/N=C/c2c[nH]c3ccccc23)c1	12	6	38	8	64*	-6
O=C(NC(=S)NCc1ccco1)c1cccc(Cl)c1	4	4	17	-2	57*	47*
Cc1ccc(CN2[C@@H](CC3CCCCC3)COCCS2(=O)=O)cc1	3	1	20	7	24	x
Cc1csc2c(N3CCN(C(=O)Nc4ccc(Cl)c(Cl)c4)CC3)ncnc12	31	19	27	62*	67*	50*
O=C(COc1ccc([N+](=O)[O-])cc1)NC(=O)NC1CCS(=O)(=O)C1 (centres undefined)	11	4	0	x	-17	x
Cc1ccc(S(=O)(=O)N2CCCN(S(=O)(=O)c3ccccc3Br)CC2)cc1	x	2	22	x	52*	24
Cc1ccc(/C=N/NC(=O)c2ccc(OC3CCCC3)cc2)o1	28	19	12	1	58*	55*
CCOC(=O)CNC(c1ccccc1)c1cc(Br)ccc1NC(=O)OCC (centres undefined)	7	20	30	18	22	x
O=C(Nc1ccc(C(F)(F)F)cc1)N1CCN(c2ccnc3cc(Cl)ccc23)CC1	19	24	16	53*	51*	46*
COc1ccc(OCC(=O)NNC(=O)c2ccc3c(=O)n4c(nc3c2)CCC4)cc1	13	3	-11	-7	-1	x
CC(=O)Nc1ccc(N2C(=O)c3cccc(NC(C)=O)c3C2=O)cc1	-1	-11	8	-5	13	x
COC(=O)c1cc(CNC(=O)CCCSc2ccccc2)ccc1OC	17	-11	-6	-3	-3	x
CC1=NN(c2nc3ccccc3[nH]2)C(=O)C1Cc1ccccc1 (centres undefined)	4	13	21	89*	67*	56*
Cc1nnc2n(Cc3ccccc3)c(=O)c3c4c(sc3n12)COC(C(C)C)C4 (centres undefined)	7	-1	26	4	55*	38
O=C(CSc1ccc(-c2cccnc2)nn1)Nc1ccc(F)cc1	19	8	15	1	8	x
CC(C)[C@@]1(c2ccccc2)ON(c2ccccc2C(F)(F)F)C1=O	3	1	-46	x	6	x
CCn1c(O)c(C=NC2CCCC(C)C2C)sc1=S (centres undefined)	27	23	35	9	51*	53*
O=C(COc1ccc(Br)cc1)N1CCN(c2ncccn2)CC1	30	8	0	x	14	x
O=[N+]([O-])/C(C(Cl)=C(Cl)Cl)=C(\Nc1ccc(F)cc1)n1cncn1	8	35	38	3	75*	20
O=C(COC(=O)COc1ccc(Cl)cc1)NCCNC(=O)COC(=O)COc1ccc(Cl)cc1	2	-1	-14	6	93*	3
CC(NC(=O)CCNC(=O)c1ccc(C(C)(C)C)cc1)c1ccccc1 (centres undefined)	1	4	12	x	22	x
COc1ccc(C(=O)N/N=C/c2ccc(OC)c(COc3ccc(F)cc3F)c2)cc1	2	20	9	16	55*	40*
CNCCCOc1cc(C)cc(C)c1C	13	2	3	7	1	x
